In PubChem BioAssay (NCI):
About 79,000 compounds went through this panel and 15% of them were active in at least one assay; those are over-represented in the sample as a whole. Values without a mark were called inactive. Activity calls are given as the source filed them. No stated cut-off is given here; in the data, active means growth inhibition above about 70%; inactive means the rest.

How the values were obtained:
[1] = NCI Yeast Anticancer Drug Screen. Data for the rad50 strain (AID 155);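 further: 0% = growth of vehicle-only cultures of the same strain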; details: S. cerevisiae rad50 strain growth inhibition; at 50.0 µM; active compounds read high
How it was run: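 Readout: growth inhibition relative to vehicle-treated cultures. Compound exposure was carried out in a genetically defined yeast strain deficient in DNA damage repair.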

[2] = NCI Yeast Anticancer Drug Screen. Data for the mec2-1 strain (AID 157); details: S. cerevisiae mec2-1 strain, at 50.0 µM, active compounds read high
How it was run: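 mec2-1 yeast strain, carrying an alteration in DNA damage repair or cell cycle control, was exposed to compounds; growth inhibition was measured relative to vehicle-treated controls.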

[3] = NCI Yeast Anticancer Drug Screen. Data for the sgs1 mgt1 strain (AID 161);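 further: 0% = growth of cultures given vehicle only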; details: S. cerevisiae sgs1 mgt1 strain, at 50.0 µM, active compounds read high
How it was run: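 Percent growth inhibition was derived by comparing compound-exposed mutant yeast with vehicle-exposed cultures. The strain carries alterations in DNA damage repair.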

[4] = NCI Yeast Anticancer Drug Screen. Data for the cln2 rad14 strain (AID 165);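 further: 0% = growth equal to vehicle treated cultures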; details: S. cerevisiae cln2 rad14 strain, at 50.0 µM, active compounds read high
How it was run: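 Yeast carrying cln2 and rad14 alterations (cell cycle control and DNA damage repair) were exposed to compounds. Growth inhibition was measured against vehicle-treated controls.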

[5] = NCI Yeast Anticancer Drug Screen. Data for the bub3 strain (AID 167); details: S. cerevisiae bub3 mutant strain, at 50.0 µM, active compounds read high
How it was run: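 Readout: yeast growth inhibition, expressed relative to vehicle-only wells. The test organism is a mutant strain from a panel with lesions in DNA repair or checkpoint genes.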

[6] = NCI Yeast Anticancer Drug Screen. Data for the mlh1 rad18 strain (AID 175); details: S. cerevisiae mlh1 rad18 strain growth inhibition; at 50.0 µM; active compounds read high
How it was run: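 Growth inhibition of the yeast strain was measured after compound exposure and expressed relative to vehicle-treated controls. The strain carries defined defects in DNA damage repair.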

Row | Compound | growth inhibition [1] | growth inhibition [2] | growth inhibition [3] | growth inhibition [4] | growth inhibition [5] | growth inhibition [6]
1 | COc1nc(C(=O)O)c(Cl)c(OC)c1Cl | -34.6% | -21.8% | -40.5% | -4.95% | -39.6% | -35%
2 | CCOC(=O)CNC(=O)C(CCSCc1ccccc1)NC(=O)OCc1ccccc1 (stereo not drawn) | -2.75% | 6.55% | 0.3% | 28.6% | 4.45% | 15.2%
3 | COc1cccc2c1C(=O)c1c(O)c3c(c(O)c1C2=O)CC(O)(C(C)=O)CC3O (stereo not drawn) | 61.5% | 12.5% | 39% | 17.1% | 34.4% | 50.5%
4 | COc1cccc(C=Nc2cc(C)ccn2)c1O.COc1cccc(C=Nc2cc(C)ccn2)c1O.[Cu] | 3.45% | -7.75% | 9.75% | 14.2% | -11.6% | 38.6%
5 | Oc1ccccc1CNCCNCc1ccccc1O | -12.2% | -14.1% | 1.6% | 17.6% | -4.5% | -36.2%
6 | CC1(O)CC2C=CC1CC2 (stereo not drawn) | 9.65% | 7.15% | 4.6% | 4% | 9.55% | 13.8%
7 | Cn1cnc2ncnc(Nc3ccc(Cl)cc3)c21 | 5.25% | -16% | 4% | -24.2% | 10% | -6.1%
8 | COc1ccc2cc(C(C)C(=O)N3C(=O)OCC3(C)C)ccc2c1 (stereo not drawn) | 19.4% | -11.3% | 30.4% | -13.7% | -8.75% | 9.95%
9 | C=C(C)S(=O)(=O)c1ccc(C)cc1 | 11.3% | -16.4% | -5.7% | -15.3% | 12% | 11.8%
10 | CNC(=O)OCc1c(COC(=O)NC)c(-c2ccsc2)n2c1CCC2 | 17.5% | 13.6% | 37.1% | -5.6% | -22.4% | 8.25%
11 | CN(C)c1ccc(-c2c3ccc(Cl)cc3nc3ccc(Br)cc23)cc1 | -1.3% | -1.9% | -18.1% | -4.3% | -1% | -8.9%
12 | Nc1ccc(Nc2cc(=O)[nH]c(=O)[nH]2)cc1Cl | 5.8% | 6.6% | 14.1% | 6.2% | -3.2% | -20.8%
13 | O=C1c2ccccc2C(=O)N1CCOCCOCCOCCN1C(=O)c2ccccc2C1=O | 9.4% | -5.95% | -0.75% | -12.3% | -2.75% | -36%
14 | C=CCC(C(=O)NC(N)=O)c1ccccc1 (stereo not drawn) | 3.9% | -7.65% | -11.3% | 19.5% | 8.05% | 0.35%
15 | CCC1(C)N=C(N)Nc2nc3ccccc3n21 (stereo not drawn) | -9.95% | 0.35% | -7.65% | -28.6% | 0.4% | -18.2%
16 | CC1(C)COC(=O)OC1 | 17.8% | 11.5% | 16.4% | 12.8% | 14.8% | 16.9%
17 | COc1ccccc1C1OC(C)C(C)O1 (stereo not drawn) | -16.1% | -10.7% | -7.35% | 5.5% | -25.9% | -16.3%
18 | CSc1nnc(CCC(=O)Nc2ccc(Cl)cc2Cl)o1 | 0.75% | 12.5% | 10.9% | 10.3% | 14.4% | -10.2%
19 | CNc1nc2c(C)ccc3[nH]c(NC)nc3c-2n1 | -22.2% | -25.1% | -6.65% | 1.95% | -41.4% | -15.9%

Row | Compound | growth inhibition [1] | growth inhibition [2] | growth inhibition [3] | growth inhibition [4] | growth inhibition [5] | growth inhibition [6]
20 | O=C(CC(C(=O)c1cccs1)c1cccs1)c1ccsc1 (stereo not drawn) | -4.2% | -24.1% | 10.6% | 11.1% | 2.9% | -4.1%
21 | C=CCc1cc(OC)ccc1O | 22.3% | 36.8% | 30.8% | -3% | 22.3% | 19.6%
22 | CC(Br)CCl (stereo not drawn) | 26.4% | 17.1% | 22.1% | 2.1% | 14.4% | 39.2%
23 | O=C(N=Nc1c(O)[nH]c2ccccc12)C(=O)N=Nc1c(O)[nH]c2ccccc12 | -4.95% | 8.35% | 9.5% | -1.1% | 7.15% | 26.6%
24 | Clc1ccc([I+]c2ccc(Cl)cc2)cc1 | 96.2% (active) | 95.5% (active) | 97.5% (active) | 97.4% (active) | 97% (active) | 97.2% (active)
25 | CCOc1ccc(Nc2nc(C(Cl)(Cl)Cl)cc(C(Cl)(Cl)Cl)n2)cc1CN(CC)CC | 98.2% (active) | 99.1% (active) | 99% (active) | 98.1% (active) | 98% (active) | 98.8% (active)
26 | O=C(C(=Nc1ccccc1)C(=Nc1ccccc1)C(=O)c1ccccc1)c1ccccc1 | 78.8% (active) | 32.1% | 55.2% | 8.5% | 15.3% | 37%
27 | CS(=O)(=O)OC[C@@H](O)[C@@H](O)COS(C)(=O)=O | -2.15% | 7.4% | -1.85% | -57.1% | 3.55% | -6.85%
28 | O=C(c1ccccc1)c1cccc2cccc(C(=O)c3ccccc3)c12 | 3.2% | 11.7% | -7.7% | 6% | 6.45% | -27.6%
29 | CSc1nnc(COc2ccc(Cl)cc2)o1 | 22.3% | 5.75% | 26.1% | 29.4% | 12.8% | 20.7%
30 | COc1cc(C2N3CCCN2CC3)cc(OC)c1OC (stereo not drawn) | -3.75% | 0.35% | -21.6% | -3.5% | -7.75% | -2.55%
31 | Oc1ccc(Cl)cc1N1CCOCC1 | 9.55% | 24.1% | 13.4% | -15.2% | -19.6% | -15%
32 | CCC1(CC)NC(=S)NC1=S | 24.5% | 7.4% | 26.4% | 10% | 16.4% | 20%
33 | O=C(O)c1[nH]c2c(=O)[nH]c(=O)[nH]c2c1Br | 5.25% | -2.8% | -15.9% | -4.35% | 2.15% | 15%
34 | NC(=O)CC1(C(=O)O)c2ccccc2-c2ccccc21 | 17.1% | -14.2% | 2.65% | -7.55% | 14.6% | -3.95%
35 | C[n+]1c2ccccc2c(Oc2c3ccccc3[n+](C)c3ccccc23)c2ccccc21 | 3.8% | 11.2% | 31.4% | -15.3% | -4.4% | 0.1%
36 | CCOC(=O)/C(N=O)=C(/C)O | 13.8% | 5.9% | 4.8% | -7.95% | 11.4% | 11.3%
37 | CS(=O)(=O)C1CCCCC1SC#N (stereo not drawn) | -5.1% | -16.7% | -14.5% | -19% | 4.1% | 3.45%
38 | Nc1ccc(C(=O)NO)c(O)c1 | 6.2% | 18.9% | -7.55% | -41.8% | 18.7% | -6%
